This is one part of a sample in which hits are shown more often than they occur.
HT1080-NT tox: kills 2HG-producing HT-1080-NT fibrosarcoma cells | AID 686970 | 360,000 tested, 1.6% active | Potency, µM (highest dose often 46.1 µM), without a hit: top-dose activity, negative = less viability, usual class: cytotoxic | HT-1080-NT fibrosarcoma viability, CellTiter-Glo ATP luminescence, 48 h;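 further: NT is the 2HG producing partner of a matched IDH1 knockdown line; potency means the concentration at half of the fitted maximal effect; 0% = DMSO-treated cells and -100% = media-only wells without cells; nearly all actives have a fitted effect of over 55% in size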
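Compounds were tested in concentration-response format on HT-1080-NT cells for 48 hours at 37 degrees C. Cell viability came from CellTiter-Glo luminescence; curves were classified by r2, response magnitude and activity.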
HT1080 IDH1KD tx: toxicity to HT-1080 IDH1 knockdown cells (counter line); 360,000 tested, 2% active; HT-1080 IDH1 knockdown viability, ATP luminescence, 48 h; Potency, µM (series often up to 46.1 µM), for inactives: top-dose activity, negative = toxicity, usual class: cytotoxic;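 further: potency means the concentration at half of the fitted maximal effect; 0% = DMSO wells and -100% = cell-free medium wells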
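Knockdown cells (IDH1KD HT-1080) received compounds 2 h after plating at 750 cells/well and were kept 48 h at 37 °C in 5% FBS RPMI. A CellTiter-Glo luminescence read gave % activity for curve fitting.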
12-LOX inh: ALOX12 (human) lipoxygenase inhibition; P18054; purified 12hLO, xylenol orange hydroperoxide absorbance; Potency, µM (series often up to 108 µM), for inactives: at the top dose activity change, negative = inhibition, actives largely listed as inhibitors; 580,000 tested, 1.1% active; AID 1671190; further: potency means the concentration at half of the fitted maximal effect
Target sequence (P18054 whole entry, looked up): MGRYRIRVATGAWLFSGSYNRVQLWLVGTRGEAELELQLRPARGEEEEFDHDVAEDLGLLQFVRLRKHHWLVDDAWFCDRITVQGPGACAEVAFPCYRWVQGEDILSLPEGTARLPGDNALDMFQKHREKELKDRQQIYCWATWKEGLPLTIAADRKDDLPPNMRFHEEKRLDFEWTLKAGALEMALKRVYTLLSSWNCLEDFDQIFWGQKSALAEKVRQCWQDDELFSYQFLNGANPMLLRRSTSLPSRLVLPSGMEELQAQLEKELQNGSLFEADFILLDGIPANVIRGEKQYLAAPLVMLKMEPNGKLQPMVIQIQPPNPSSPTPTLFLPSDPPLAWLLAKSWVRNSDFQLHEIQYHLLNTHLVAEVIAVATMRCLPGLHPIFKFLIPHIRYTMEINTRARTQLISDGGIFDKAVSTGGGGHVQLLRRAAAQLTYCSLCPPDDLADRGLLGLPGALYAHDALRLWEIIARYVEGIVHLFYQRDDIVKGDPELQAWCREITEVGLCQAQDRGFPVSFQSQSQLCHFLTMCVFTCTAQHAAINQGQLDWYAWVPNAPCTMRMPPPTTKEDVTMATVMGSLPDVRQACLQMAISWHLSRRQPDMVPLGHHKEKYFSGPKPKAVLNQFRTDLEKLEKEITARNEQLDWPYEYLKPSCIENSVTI
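Purified human 12hLO (150 nM final) in 25 mM Hepes, 0.01% Triton X-100, pH 7.0 was preincubated 15 min at room temperature with compound. Then 40 uM arachidonic acid was added, 30 min. Hydroperoxide was read by Fe-XO absorbance ratio 573/405 nm.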
TDP1 cell CPT: DT40-hTDP1 cell growth loss with CPT; chicken DT40 Tdp1-/-;hTDP1 cells + 20 nM CPT, ATP luminescence, 48 h; 420,000 tested, 12% active; Potency, µM (series often up to 46.2 µM), without a hit: at the highest dose activity change, negative = growth inhibition, hits mostly inhibitors; further: potency means the concentration at half of the fitted maximal effect; nearly all actives have a fitted effect of over 55% in size
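Chicken DT40 Tdp1-/- cells complemented with human TDP1, 400 cells/well, exposed to compounds plus 20 nM camptothecin for at least 48 h at 37 C; viability read as ATP content by CellTiter-Glo luminescence.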
TDP1 cell noCPT: qHTS for Inhibitors of human tyrosyl-DNA phosphodiesterase 1 (TDP1): qHTS in cells in absence of CPT | 420,000 tested, 15% active | DT40 Tdp1-/- hTDP1 cells, no CPT, ATP luminescence, 48 h | AID 686978, 2013 | Potency, µM (series often up to 46.2 µM), for the others: at the top dose activity change, negative = growth inhibition, actives largely listed as inhibitors; further: potency means the concentration at half of the fitted maximal effect; nearly all actives have a fitted effect of over 55% in size
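DT40 Tdp1-/-;hTDP1 cells, no CPT (DMSO vehicle only), 400 cells/well; compounds pin-transferred; ≥48 hr, 37 °C; CellTiter-Glo 30 min RT dark, luminescence read.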
IL-1B inflam inh: inflammasome signaling inhibition, IL-1 beta readout | activity change, % at 57.5 µM | THP-1 LPS/ATP IL-1B secretion, AlphaLISA, 16 h; hits give low values | 360,000 tested, 4.7% active | AID 743279; in the data active means activity change below about -50%; inconclusive means mostly about -30% to -49%
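THP-1 cells pretreated 1 hr with compounds (up to 57.5 uM final), then stimulated with LPS (250 ng/mL final) plus ATP (1.25 mM final); secreted IL-1B measured by AlphaLISA after 16 hr, decreased signal indicating inhibition.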
* hit, by the source's call; ? = inconclusive; nt = no result given; ! = not active in a repeat; [ ] = dose if it differs, or a comment. Unless noted, the call rests on the fitted dose curve; in most records, active means well fitted curve in the direction sought with a large enough effect; inconclusive means small, poorly fitted or top-dose-only effect, or another doubt; inactive means no such curve, though single readings can be large; an effect the other way counts as inactive or inconclusive. Unless noted, on the % scale 0 is the no-effect control and ±100 the full control effect.

SMILES	HT1080-NT tox	HT1080 IDH1KD tx	12-LOX inh	TDP1 cell CPT	TDP1 cell noCPT	IL-1B inflam inh
CC(C)(C)c1ccc(NC(=O)N2CCCN(c3c(Cl)cncc3Cl)CC2)cc1	?	-14%	-4%	16µM*	7.3µM*	-65*
CCOC(=O)C1CCN(c2ncnc3nc[nH]c23)CC1	0%	8%	11%	-1%	-26%	-56*
CC(C)C(CNC(=O)C1CCN(c2nc3ccccc3o2)CC1)N(C)C (stereo unspecified)	nt	nt	29%	nt	nt	nt
Cn1cccc1C(=O)N1CCC2(CC1)CCN(c1ncccn1)CC2	nt	nt	-12%[57.4 µM]	?	?	nt
N=C1/C(=C/c2cccn2Cc2ccc(Cl)cc2)C(=O)N=C2SC=CN12	16µM*	21µM*	-19%	-13%	?	10
C=C1CC2C(=O)N(Cc3cc(OC)ccc3OC)C(C(=O)OCC)(C(=O)OCC)C1N2C(=O)OC(C)(C)C (stereo unspecified)	2%	3%	-1%	21µM*	?	0
CN(C)/C=C/C(=O)c1ccc(Cl)cc1	0%	-24%	16µM*	-9%	-7%	-19
O=C1CC2(CCN(C(=O)c3ccccc3F)CC2)CN1C/C=C/c1ccccc1	nt	nt	27%	nt	nt	nt
COc1cc2c(cc1OC)C(C[C@H]1CN(C(=O)Cc3cccs3)CC[C@H]1CC(=O)O)=NCC2	nt	nt	58%	nt	nt	nt
c1ccc(-n2cnnc2SCc2cn3ccsc3n2)cc1	14%	22%	3%	-10%	-18%	-1
CCCCCn1nc(C(=O)Nc2ccc(C(C)=O)cc2)c2ccccc2c1=O	nt	nt	-12%	nt	nt	nt
CCc1cccc(CC)c1NC(=O)C1SC(=Nc2ccccc2C)C(c2nc3ccccc3s2)=C1N (stereo unspecified)	-22%	-13%	0%	?	23µM*	6
O=C(CCSc1ccccc1)Nc1nc2c(s1)CCCC2	-11%	?	-24%	?	10µM*	-4
COc1ccc(-c2ccc(N3C(c4cc(OC)cc(OC)c4)=Cc4ccc(OC)cc4C3CC(C)=O)cc2)cc1 (stereo unspecified)	?	?	?	5.2µM*	6.5µM*	15
CCCCC(=O)NNC(=S)NC(=O)CCC	-10%	-13%	-23%	?	?	-95*
COc1ccc(CNC(=O)CCSCc2cccc(Cl)c2)cc1	19%	23%	2%	4%	-13%	-4
COc1ccccc1N1CCN(C(=O)C2CCC(Cn3c(=S)[nH]c4ccccc4c3=O)CC2)CC1 (stereo unspecified)	-5%	-14%	-10%	23µM*	?	30
O=C(Nc1cccc(F)c1)c1ccc(-n2cncn2)c2ccoc12	20%	6%	-11%	4%	-12%	-29
CCN1C(=O)c2ccccc2S(=O)c2ccc(C(=O)N3CCN(c4cc(Cl)ccc4C)CC3)cc21 (stereo unspecified)	nt	nt	-22%	?	23µM*	nt
CCCCCCSc1ccc(-c2nc3cc(C)ccn3c2NC2CCCCC2)cc1	0%	0%	?	18µM*	12µM*	-70*!
COc1cccc(CNc2cnc3ccccc3c2)c1O	?	6%[9.24 µM]	32µM*	12µM*	16µM*	-54*
Cc1ccc(-n2ncc(C(=O)NCCN3CCC(Cc4ccccc4)CC3)c2C2CCN(C(=O)OC(C)(C)C)CC2)cc1	nt	nt	?	4.6µM*	2.9µM*	nt
O=C(CCN1CCOCC1)c1ccc(Cl)cc1	-12%	-4%	-21%	2.9µM*	2.6µM*	-24
COc1cc(/C=C/c2sc3ccccc3[n+]2CCCS(=O)(=O)[O-])ccc1O	-11%	-13%	?	?	?	2
Cc1cccc(CN2CCC(CNc3ncnc4onc(-c5ccc(Cl)cc5)c34)CC2)c1	nt	nt	-5%	?	?	nt
SMILES	HT1080-NT tox	HT1080 IDH1KD tx	12-LOX inh	TDP1 cell CPT	TDP1 cell noCPT	IL-1B inflam inh
CN(C)/C=C1\Cc2ccccc2C1=O	3%	-6%	-36%	33µM*	-95%	-3
Cc1ccc2nc(N(CCCN(C)C)C(=O)c3ccco3)sc2c1	-6%	-16%	?	?	?	-11
CN(C)c1ccc(C(=O)N(Cc2ccccc2)Cc2ccccc2)cc1	-12%	-18%	-37%	?	?	0
C#CCN1CCC(CN(CC)CC)CC1	nt	nt	19%	nt	nt	nt
COc1ccccc1CCC(=O)NNC(=O)c1cccs1	4%	8%	5%	6%	-18%	14
CCCOc1ccc(N2C(=O)CC(SC(=NC)Nc3ccc(F)cc3)C2=O)cc1 (stereo unspecified)	-12%	-23%	-23%	-20%	?	21
Cc1nn(-c2nc3c(c(=O)n(C)c(=O)n3C)n2C/C=C/c2ccccc2)c(C)c1C	nt	nt	13%	nt	nt	nt
CCOc1ccc(N(CC(=O)Nc2cccc(OC)c2)S(=O)(=O)c2c(C)noc2C)cc1	-9%	-14%	-1%	13µM*	18µM*	17
O=C(CN1CCN(c2ccccn2)CC1)Nc1ccccc1	14%	21%	0%	-9%	-6%	-19
CCOc1ccccc1NS(=O)(=O)c1ccc2c(c1)oc(=O)n2C	nt	nt	-16%	-20%	-19%	nt
CCOc1ncccc1C(=O)Nc1ccc2c(c1)OCO2	0%	-11%	5%	1%	-16%	11
Cc1ccc(F)cc1NC(=O)C1CCCCC1	nt	nt	-28%	nt	nt	nt
CCCC12CN3CC(CCC)(CN(C1)C3c1ccccc1)C2=O (stereo unspecified)	nt	nt	?	4.1µM*	?	nt
CCn1cc(C(=O)NCCc2ccccc2)c(=O)c2cc(S(=O)(=O)N3CCOCC3)ccc21	nt	nt	-4%	-15%	-11%	nt
CCOc1ccccc1C(=O)Oc1ccc(-c2ccc(C#N)cc2)cc1	nt	nt	13%	nt	nt	nt
CN1CCN(c2nc3c(c(=O)[nH]2)CCN(Cc2cc(F)cc(F)c2)CC3)CC1	nt	nt	31%	nt	nt	nt
Cc1ccc(SCC(=O)Nc2ccc(O)c(-c3nc4cc(C)ccc4o3)c2)cc1	nt	nt	-13%	?	21µM*	nt
O=c1c2ccc(Cl)cc2nc(-c2ccc([N+](=O)[O-])cc2)n1O	-16%	-23%	-13%	8.2µM*	8.2µM*	102
CCOC(=O)c1nc(C)n(-c2cc(OC)c(Cl)cc2Cl)n1	2%	2%	-11%	9%	-5%	-92*

High-throughput results as filed in PubChem BioAssay.
